In paper PMC4336329 (PLoS ONE, 2015):
Hit rate of the full screen: of about 310,000 compounds, about 14,000 (4.5%) showed an effect of 50% or more. The effect is printed as a negative number. What follows is part of a selection rich in strong results, with near analogues and random picks from the rest.

target: human ether-à-go-go-related gene (hERG) potassium channel (human, UniProt Q12809); test: primary screen, population patch clamp on CHO cells stably expressing hERG; higher = less effect of the substance
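Also: peak tail current of the secondary pulse compared with the same well before compound.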

human ether-à-go-go-related gene (hERG) potassium channel, sequence (Q12809 whole entry, looked up): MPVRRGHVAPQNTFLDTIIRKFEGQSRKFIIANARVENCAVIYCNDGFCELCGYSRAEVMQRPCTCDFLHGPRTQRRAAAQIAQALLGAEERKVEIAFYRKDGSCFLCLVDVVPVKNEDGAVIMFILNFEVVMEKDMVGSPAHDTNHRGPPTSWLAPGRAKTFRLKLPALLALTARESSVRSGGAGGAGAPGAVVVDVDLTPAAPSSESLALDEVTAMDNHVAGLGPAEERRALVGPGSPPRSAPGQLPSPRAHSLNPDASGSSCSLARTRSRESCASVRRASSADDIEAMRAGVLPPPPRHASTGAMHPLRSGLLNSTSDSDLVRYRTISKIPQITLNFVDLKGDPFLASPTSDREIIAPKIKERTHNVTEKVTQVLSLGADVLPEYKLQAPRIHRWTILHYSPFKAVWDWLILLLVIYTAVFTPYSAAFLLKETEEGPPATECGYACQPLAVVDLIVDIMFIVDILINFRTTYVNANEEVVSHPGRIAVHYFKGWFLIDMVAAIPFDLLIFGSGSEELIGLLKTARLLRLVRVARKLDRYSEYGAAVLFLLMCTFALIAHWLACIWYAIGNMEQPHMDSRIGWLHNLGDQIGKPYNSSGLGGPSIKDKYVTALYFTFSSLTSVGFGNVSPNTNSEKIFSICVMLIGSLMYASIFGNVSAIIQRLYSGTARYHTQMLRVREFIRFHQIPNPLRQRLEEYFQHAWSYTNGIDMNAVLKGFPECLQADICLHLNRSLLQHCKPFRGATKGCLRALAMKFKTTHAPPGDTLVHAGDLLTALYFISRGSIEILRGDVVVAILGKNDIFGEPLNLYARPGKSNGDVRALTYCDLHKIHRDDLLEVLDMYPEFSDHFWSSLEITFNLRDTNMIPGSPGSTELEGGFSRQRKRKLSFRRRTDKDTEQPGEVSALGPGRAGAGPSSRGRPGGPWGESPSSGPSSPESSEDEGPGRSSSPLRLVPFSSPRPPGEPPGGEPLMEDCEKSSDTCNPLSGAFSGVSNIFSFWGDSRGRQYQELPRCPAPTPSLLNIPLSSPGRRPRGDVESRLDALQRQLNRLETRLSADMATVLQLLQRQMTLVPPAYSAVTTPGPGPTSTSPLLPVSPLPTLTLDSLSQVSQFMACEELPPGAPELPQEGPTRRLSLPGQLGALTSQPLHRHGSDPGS

SMILES | hERG current change (%, negative = inhibition) at 10uM [%]
Cc1cccc(CN2CCN(CCCc3ccccc3)CC2)c1.O=C(O)C(=O)O | -75.4
Cn1c(=O)c2c(nc(CN3CCN(C(=O)c4ccco4)CC3)n2Cc2ccccc2)n(C)c1=O | -40.7
O=[N+]([O-])c1cccc(/C=N/NC2=NCCCCC2)c1 | -83
COc1ccc(CNCCC(c2ccccc2)C2CCOC(C)(C)C2)cc1 (stereo not shown) | -52.1
O=C(NC(NC(=O)c1c(F)cccc1F)c1ccc([N+](=O)[O-])cc1)c1c(F)cccc1F | -43.8
CCc1[nH]c(=S)c(C#N)c(-c2ccccc2)c1C(=O)OC | 25.5
COc1ccc(C(=O)CCc2ccccc2)cc1 | 9.03
O=C(Nc1cccc2ncccc12)c1ccc(-c2ccc(Cl)cc2Cl)o1 | -7.06
Cc1cccc2sc(NNC(=O)c3cc(-c4cccs4)nc4ccccc34)nc12 | 13.4
Cl.O=C(CCN1CCCCC1)c1ccc2c(c1)OCCO2 | 4.82
O=C(Cc1csc(-c2ccccc2)n1)NCc1ccco1 | -1.66
O=C(c1ccccc1CCc1ccccc1)N1CCCC1 | 9.12
Cc1cc(OCC(=O)OC(C)(C)C)c2c3c(c(=O)oc2c1)CCC3 | 5.64
Cc1ccc(-c2noc(CSc3nc(N)cc(N)n3)n2)cc1 | -4.24
O=C(CSc1ncccn1)NCc1ccc(Cl)cc1 | 4.02
Cc1nn(CCC#N)c(NC(=O)c2ccccc2)c1P(=O)(Nc1ccc(Br)cc1)N1CCOCC1 (stereo not shown) | 20.6
CCOc1ccc(OCC)c(NC(=O)CN(c2ccc(C)cc2)S(=O)(=O)c2c(C)noc2C)c1 | 3.31
CC(NC(=O)c1cccc(S(=O)(=O)N2CCN(Cc3ccccc3)CC2)c1)c1ccc(Br)cc1 (stereo not shown) | -17.6
Cc1cc(=O)oc(C)c1C(=O)NCCN(C)Cc1ccccc1 | 8.33
Cc1ccc2c(c1)CCCN2C(=O)c1ccc2c(c1)OCO2 | -4.53
CN(C)C1=NC[C@H](Cc2ccccc2)N1CCCCc1ccccc1 | -71
COC(=O)c1cccc(S(=O)(=O)N2CCC(NC(=O)NC34CC5CC(CC(C5)C3)C4)CC2)c1 | 4.44

SMILES | hERG current change (%, negative = inhibition) at 10uM [%]
COCCNCC(=O)N1CCCCCC1.O=C(O)C(=O)O | -24.6
FC(F)(F)C1=CC(c2ccc(Cl)cc2)=NCCN1 | -16.1
O=c1[nH]c2cc3c(cc2cc1CN(Cc1cccnc1)C(=S)NCc1ccco1)OCCO3 | -5.62
C=CCn1c(SCC(=O)N2CCc3ccccc3C2)nc2sc(CC)cc2c1=O | -34.5
COc1cc(Cl)ccc1OCc1cc(C(=O)N(C)CCc2c(C)n[nH]c2C)no1 | -19.5
Cc1nn(Cc2ccc(C(=O)N3N=C(C(F)F)CC3(O)C(F)F)cc2)c(C)c1[N+](=O)[O-] (stereo not shown) | -62.9
Cc1ccc(S(=O)(=O)c2c(C)nn(C(C)(C)C)c2OC(=O)C(C)(C)C)cc1 | 15.6
Cc1ccc(C)c(OCCC(=O)OCC(=O)NC(=O)NCc2ccccc2)c1 | 4.16
O=C(NCCN1CCOCC1)c1ccc([N+](=O)[O-])cc1[N+](=O)[O-] | -0.151
O=Cc1ccc(N2N=C(c3ccccc3)CC2c2ccccc2)cc1 (stereo not shown) | 24.3
O=C(NCCSCc1c(F)cccc1Cl)c1ccc(CN2CCOCC2)cc1 | -26.9
Cc1nc2cc(-c3cccc(F)c3)nn2c(C)c1CCC(=O)NC(C)c1ccc2c(c1)OCCO2 (stereo not shown) | -44.6
Cc1nc2ccccc2n1CCOc1ccc([N+](=O)[O-])cc1 | -73.8
COc1ccc(N(CC(=O)N2CCc3ccccc3C2)S(C)(=O)=O)cc1Cl | -25.7
Cc1ccoc1C(=O)NCCNc1ccc(Cl)cc1[N+](=O)[O-] | -30.5
Cc1ccc(S(=O)(=O)NCCC(=O)N2CCN(C/C=C/c3ccccc3)CC2)cc1 | -49.5
COC(=O)C1=C(N)Oc2cc(C)n(CC3CCCO3)c(=O)c2C1c1ccc(Cl)c(Cl)c1 (stereo not shown) | 3.95
COc1ccc(C2C=C(c3ccccc3)Nc3nc(CCCO)nn32)cc1 (stereo not shown) | -51.8
CCCCCN(C(=O)CCC(=O)OCC(=O)N(CC#N)c1ccccc1)c1c(N)n(CCCC)c(=O)[nH]c1=O | -0.196
CC(=O)Nc1ccc(OCC(=O)NCc2ccccc2)cc1 | 19
CCCn1c(C(O)c2ccc(C)cc2)nc2ccccc21 (stereo not shown) | 15.8
Cc1cc(C)n(C(=O)c2cccc(S(=O)(=O)N3CCCC3)c2)n1 | 6.46

SMILES | hERG current change (%, negative = inhibition) at 10uM [%]
CSCCC(NC(=O)c1ccc(Cl)cc1)C(=O)OCC(=O)N1CCCC1=O (stereo not shown) | -2.69
COc1ccc(OCc2cc(C(=O)NCC(C)Oc3cccnc3)no2)c(Cl)c1 (stereo not shown) | -52.6
O=C(Cc1ncc(C(F)(F)F)cc1Cl)N1CCN(c2cccc(Cl)c2)CC1 | -60.6
CCCc1c(C(=O)Nc2ccc(F)cc2)cnn1-c1ccccc1 | 12.5
Cc1cc(C)cc(N2CCCC2=O)c1 | 16.3
Cc1cccc(NC(=O)N2CCN(Cc3ccc(Cl)cc3)CC2)c1 | -50.7
O=C(Cc1cccs1)Nc1nc(-c2ccc(F)c(F)c2)cs1 | 19
CCCCCC(=O)Nc1ccc(-c2csc(C)n2)cc1 | 18.7
COC(=O)C(C)Sc1ccc2nnc(-c3ccc(F)cc3)n2n1 (stereo not shown) | -27
COc1c(C)cc(C(=O)C2CCCN(C(=O)/C=C/c3ccccn3)C2)cc1C (stereo not shown) | -15.8
c1ccc(-c2nnc3sc(Cc4cccs4)nn23)cc1 | -30.8
O=C(O)c1ccccc1C(=O)c1ccc(N2CCCC2)c([N+](=O)[O-])c1 | 13.8
CCCCCCn1c(O)c(C=NCCN2CCCCC2)c(=O)[nH]c1=O | -51.9
O=C(Nc1ccc(O)cc1)c1cc(S(=O)(=O)N2CCCC2)ccc1Cl | -14.9
O=C(NCCS(=O)(=O)N1CCN(c2ccccc2)CC1)C1CC(=O)N(c2ccc(F)cc2)C1 (stereo not shown) | -1.02
CC(Sc1ccccc1)C(=O)N1CCN(S(=O)(=O)c2ccccc2)CC1 (stereo not shown) | -8.83
CCCCc1ccc(N2C(=NC(=O)C3CCCO3)SC3CS(=O)(=O)CC32)cc1 (stereo not shown) | -56.5
Cc1c(C(=O)Nc2ccccc2)cnn1-c1ccccc1 | -3.03
Cc1ccn2cc(-c3cccc(NC(=O)C(C)C)c3)nc2c1 | 3.3
O=C(CSc1nnc2c(Cl)cc(C(F)(F)F)cn12)N(Cc1ccccc1)Cc1ccccc1 | -28.6
COc1ccc(N(C)C(=O)c2cn(CC(C)C)c(=O)c3cc(OC)c(OC)cc23)cc1 | 8.8
COc1cc(/C=C2/SC(=S)NC2=O)ccc1OS(=O)(=O)c1ccc(C)cc1 | 39.8

SMILES | hERG current change (%, negative = inhibition) at 10uM [%]
COc1cccc(CNC(=O)CCC2CCCN(C(=O)c3ccccc3N(C)C)C2)c1 (stereo not shown) | 0.174
CC1CCN(Cc2c(C(=O)N/N=C/c3ccc(C(C)C)cc3)nnn2-c2nonc2N)CC1 | 20.2
Cc1ccc(C(=O)c2ccccc2C(=O)O)s1 | -1.28
O=C1C=C(c2ccc3[nH]ccc3c2)CCC1 | 16.3
O=S(=O)(Nc1ccc(-c2ccc3nncn3n2)cc1)c1ccc(Cl)s1 | -19.2
CCOc1ccc2[nH]c3c(N4CCC5(CC4)OCCO5)ncnc3c2c1 | 5.84
COc1cccc(CNC(=O)C2CCN(S(=O)(=O)c3ccc(C)cc3)CC2)c1 | -50.4
CN(C)/C=C1\N=C(c2ccccc2)OC1=O | 3.09
CCOc1ccc(NC(=S)NCCCN2CCN(C3CCCCC3)CC2)cc1 | -47.2
Cc1cccc(-c2noc(-c3ccc(F)cc3)n2)c1 | 15.1
COC(=O)c1cc2oc3ccccc3c2n1Cc1ccccn1 | -8.74
CCOC(=O)c1sc(NC(=O)c2cc(S(=O)(=O)N3CCOCC3)ccc2C)nc1C | -60.9
CN(C)CCNC(=O)c1cc(Br)ccc1Cl | 3.14
Cc1c(C(=O)NCCSCc2cccc(C(F)(F)F)c2)cnn1-c1ccc(F)cc1 | -64.6
COc1ccc(C(=O)c2c[nH]c(C(=O)N=CN(C)C)c2)cc1 | 10.2
CCOC(=O)C1CCCN(C2CCN(Cc3nc(Cc4ccccc4)no3)CC2)C1 (stereo not shown) | -60.3
CCOc1ccc2c(C)c(C(=O)O)oc2c1OCC | 16.5
CC(Oc1ccc2c(-c3ccccc3)cc(=O)oc2c1)C(=O)NCCCn1ccnc1 (stereo not shown) | -52.5
CN(C)c1ccc(N/C=C/C(=O)c2ccco2)cc1 | 4.67
Cc1ccccc1NC1=NS(=O)(=O)c2ccccc21 | 4.25
CN=c1scc(C)n1/N=C/c1cc(Br)c(O)c(OC)c1 | 15.8
CN1CCCC(C(O)(c2ccccc2)c2ccccc2)C1 (stereo not shown) | 16.3
